Reference: ChEMBL document CHEMBL2218924, “A broad activity screen in support of a chemogenomic map for kinase signalling research and drug discovery” (Biochem J, 2013)

Columns and labels:
[1] = biological target: Tyrosine-protein kinase SYK (Homo sapiens) (UniProt P43405); conditions: at 10 µM
[2] = biological target: T1, Serine/threonine-protein kinase TAO1 (Homo sapiens) (UniProt Q7L7X3); conditions: at 10 µM
T1 sequence (whole entry): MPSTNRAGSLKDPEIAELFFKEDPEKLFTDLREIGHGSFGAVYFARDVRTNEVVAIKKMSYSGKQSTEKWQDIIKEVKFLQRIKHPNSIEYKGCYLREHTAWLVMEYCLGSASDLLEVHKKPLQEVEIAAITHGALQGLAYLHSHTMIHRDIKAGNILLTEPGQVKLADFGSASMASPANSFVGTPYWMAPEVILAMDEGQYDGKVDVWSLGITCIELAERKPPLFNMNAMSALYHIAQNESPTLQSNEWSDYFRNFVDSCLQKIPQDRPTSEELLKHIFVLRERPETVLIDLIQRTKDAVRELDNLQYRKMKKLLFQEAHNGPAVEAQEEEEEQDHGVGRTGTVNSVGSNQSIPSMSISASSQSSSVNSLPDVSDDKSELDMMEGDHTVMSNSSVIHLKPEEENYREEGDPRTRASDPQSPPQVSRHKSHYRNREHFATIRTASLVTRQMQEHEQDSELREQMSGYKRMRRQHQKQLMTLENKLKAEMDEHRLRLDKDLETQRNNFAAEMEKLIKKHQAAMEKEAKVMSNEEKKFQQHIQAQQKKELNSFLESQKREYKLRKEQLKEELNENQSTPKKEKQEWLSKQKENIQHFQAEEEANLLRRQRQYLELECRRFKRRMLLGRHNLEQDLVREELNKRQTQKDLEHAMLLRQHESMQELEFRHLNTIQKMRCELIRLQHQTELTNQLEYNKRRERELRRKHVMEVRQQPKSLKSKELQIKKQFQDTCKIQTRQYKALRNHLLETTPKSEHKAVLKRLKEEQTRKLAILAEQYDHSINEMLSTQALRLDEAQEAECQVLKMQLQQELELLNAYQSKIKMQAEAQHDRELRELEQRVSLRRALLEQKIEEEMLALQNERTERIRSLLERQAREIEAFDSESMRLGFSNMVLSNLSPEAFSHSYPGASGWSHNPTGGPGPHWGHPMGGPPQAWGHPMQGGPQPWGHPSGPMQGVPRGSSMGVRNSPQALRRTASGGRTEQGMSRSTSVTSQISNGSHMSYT

[3] = biological target: T2, Serine/threonine-protein kinase TAO3 (Homo sapiens) (UniProt Q9H2K8); conditions: at 10 µM
T2 sequence (whole entry): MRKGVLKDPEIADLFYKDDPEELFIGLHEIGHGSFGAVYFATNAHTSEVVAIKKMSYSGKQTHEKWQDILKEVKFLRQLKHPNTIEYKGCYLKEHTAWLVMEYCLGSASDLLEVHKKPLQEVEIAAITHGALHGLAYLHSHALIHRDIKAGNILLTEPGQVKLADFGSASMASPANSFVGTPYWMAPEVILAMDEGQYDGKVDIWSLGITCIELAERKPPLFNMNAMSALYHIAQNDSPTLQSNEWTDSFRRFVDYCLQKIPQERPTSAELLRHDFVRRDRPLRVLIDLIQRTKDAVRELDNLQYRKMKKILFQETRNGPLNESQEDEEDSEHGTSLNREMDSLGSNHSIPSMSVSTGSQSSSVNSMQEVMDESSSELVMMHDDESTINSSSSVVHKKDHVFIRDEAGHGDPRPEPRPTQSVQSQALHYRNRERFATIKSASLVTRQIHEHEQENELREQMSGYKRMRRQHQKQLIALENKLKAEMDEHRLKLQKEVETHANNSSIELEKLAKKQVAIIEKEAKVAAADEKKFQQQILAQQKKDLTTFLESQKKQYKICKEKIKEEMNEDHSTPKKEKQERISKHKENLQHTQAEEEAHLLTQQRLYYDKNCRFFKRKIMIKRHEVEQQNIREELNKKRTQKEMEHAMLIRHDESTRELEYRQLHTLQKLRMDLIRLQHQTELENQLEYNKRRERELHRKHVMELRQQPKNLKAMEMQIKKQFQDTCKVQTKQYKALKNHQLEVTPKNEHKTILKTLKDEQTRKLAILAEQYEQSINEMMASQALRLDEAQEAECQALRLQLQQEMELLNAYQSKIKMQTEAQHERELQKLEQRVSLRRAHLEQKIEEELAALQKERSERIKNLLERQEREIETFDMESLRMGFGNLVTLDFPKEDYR

[4] = biological target: T3, Serine/threonine-protein kinase TBK1 (Homo sapiens) (UniProt Q9UHD2); conditions: at 1 µM
T3 sequence (whole entry): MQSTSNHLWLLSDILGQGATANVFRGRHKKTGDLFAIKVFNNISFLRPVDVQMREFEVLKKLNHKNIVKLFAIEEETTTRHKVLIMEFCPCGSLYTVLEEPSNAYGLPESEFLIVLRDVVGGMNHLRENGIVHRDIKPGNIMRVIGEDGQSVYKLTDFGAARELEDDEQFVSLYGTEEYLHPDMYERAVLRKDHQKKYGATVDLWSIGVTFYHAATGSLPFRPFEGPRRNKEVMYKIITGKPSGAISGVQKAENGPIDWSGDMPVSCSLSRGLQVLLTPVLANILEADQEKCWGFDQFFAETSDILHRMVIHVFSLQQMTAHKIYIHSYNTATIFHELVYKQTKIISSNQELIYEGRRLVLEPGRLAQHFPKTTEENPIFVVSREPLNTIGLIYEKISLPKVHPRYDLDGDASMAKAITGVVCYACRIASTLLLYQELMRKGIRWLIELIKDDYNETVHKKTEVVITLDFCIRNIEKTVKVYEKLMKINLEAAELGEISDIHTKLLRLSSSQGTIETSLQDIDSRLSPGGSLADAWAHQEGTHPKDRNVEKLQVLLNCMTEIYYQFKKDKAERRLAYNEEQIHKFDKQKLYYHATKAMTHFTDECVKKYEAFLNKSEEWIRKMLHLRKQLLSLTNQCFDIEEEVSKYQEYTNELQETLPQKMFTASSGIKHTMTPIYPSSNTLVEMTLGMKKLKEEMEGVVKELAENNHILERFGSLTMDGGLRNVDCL

[5] = biological target: T3, Serine/threonine-protein kinase TBK1 (Homo sapiens); conditions: at 10 µM
[6] = biological target: T4, TGF-beta receptor type-1 (Homo sapiens) (UniProt P36897); conditions: at 1 µM
T4 sequence (whole entry): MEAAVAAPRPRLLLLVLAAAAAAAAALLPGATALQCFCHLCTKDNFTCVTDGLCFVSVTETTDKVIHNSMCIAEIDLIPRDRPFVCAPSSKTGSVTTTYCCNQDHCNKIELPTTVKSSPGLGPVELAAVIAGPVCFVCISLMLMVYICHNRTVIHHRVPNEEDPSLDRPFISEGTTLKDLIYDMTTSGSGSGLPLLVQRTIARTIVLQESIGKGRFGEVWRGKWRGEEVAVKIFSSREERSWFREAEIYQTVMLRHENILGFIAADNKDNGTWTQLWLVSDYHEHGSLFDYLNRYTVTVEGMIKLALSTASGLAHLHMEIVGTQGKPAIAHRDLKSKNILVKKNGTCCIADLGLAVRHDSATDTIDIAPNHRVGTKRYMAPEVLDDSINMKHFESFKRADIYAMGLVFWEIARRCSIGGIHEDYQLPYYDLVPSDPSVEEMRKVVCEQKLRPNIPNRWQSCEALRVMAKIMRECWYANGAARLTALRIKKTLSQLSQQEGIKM

[7] = biological target: T4, TGF-beta receptor type-1 (Homo sapiens); conditions: at 10 µM
[8] = biological target: T5, Mitogen-activated protein kinase kinase kinase 7 (Homo sapiens) (UniProt O43318); conditions: at 1 µM
T5 sequence (whole entry): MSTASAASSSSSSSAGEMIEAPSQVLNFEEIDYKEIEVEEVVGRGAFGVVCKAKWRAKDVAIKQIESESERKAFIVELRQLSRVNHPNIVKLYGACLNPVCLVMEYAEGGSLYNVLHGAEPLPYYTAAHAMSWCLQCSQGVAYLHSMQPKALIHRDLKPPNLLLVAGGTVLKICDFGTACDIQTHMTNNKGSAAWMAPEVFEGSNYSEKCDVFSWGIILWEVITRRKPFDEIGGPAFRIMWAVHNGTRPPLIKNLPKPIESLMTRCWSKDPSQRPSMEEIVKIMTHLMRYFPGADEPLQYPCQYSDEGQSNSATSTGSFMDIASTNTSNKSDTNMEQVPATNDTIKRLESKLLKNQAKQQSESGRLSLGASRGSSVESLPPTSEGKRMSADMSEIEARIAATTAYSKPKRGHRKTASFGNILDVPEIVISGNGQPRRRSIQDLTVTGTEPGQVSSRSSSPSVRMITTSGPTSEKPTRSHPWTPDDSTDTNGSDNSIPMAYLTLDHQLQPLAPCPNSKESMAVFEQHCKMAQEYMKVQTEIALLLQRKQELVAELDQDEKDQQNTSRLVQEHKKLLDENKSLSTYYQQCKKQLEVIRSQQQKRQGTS

[9] = biological target: T5, Mitogen-activated protein kinase kinase kinase 7 (Homo sapiens); conditions: at 10 µM
[10] = biological target: T1, Serine/threonine-protein kinase TAO1 (Homo sapiens); conditions: at 1 µM
[11] = biological target: T6, Serine/threonine-protein kinase TAO2 (Homo sapiens) (UniProt Q9UL54); conditions: at 1 µM
T6 sequence (whole entry): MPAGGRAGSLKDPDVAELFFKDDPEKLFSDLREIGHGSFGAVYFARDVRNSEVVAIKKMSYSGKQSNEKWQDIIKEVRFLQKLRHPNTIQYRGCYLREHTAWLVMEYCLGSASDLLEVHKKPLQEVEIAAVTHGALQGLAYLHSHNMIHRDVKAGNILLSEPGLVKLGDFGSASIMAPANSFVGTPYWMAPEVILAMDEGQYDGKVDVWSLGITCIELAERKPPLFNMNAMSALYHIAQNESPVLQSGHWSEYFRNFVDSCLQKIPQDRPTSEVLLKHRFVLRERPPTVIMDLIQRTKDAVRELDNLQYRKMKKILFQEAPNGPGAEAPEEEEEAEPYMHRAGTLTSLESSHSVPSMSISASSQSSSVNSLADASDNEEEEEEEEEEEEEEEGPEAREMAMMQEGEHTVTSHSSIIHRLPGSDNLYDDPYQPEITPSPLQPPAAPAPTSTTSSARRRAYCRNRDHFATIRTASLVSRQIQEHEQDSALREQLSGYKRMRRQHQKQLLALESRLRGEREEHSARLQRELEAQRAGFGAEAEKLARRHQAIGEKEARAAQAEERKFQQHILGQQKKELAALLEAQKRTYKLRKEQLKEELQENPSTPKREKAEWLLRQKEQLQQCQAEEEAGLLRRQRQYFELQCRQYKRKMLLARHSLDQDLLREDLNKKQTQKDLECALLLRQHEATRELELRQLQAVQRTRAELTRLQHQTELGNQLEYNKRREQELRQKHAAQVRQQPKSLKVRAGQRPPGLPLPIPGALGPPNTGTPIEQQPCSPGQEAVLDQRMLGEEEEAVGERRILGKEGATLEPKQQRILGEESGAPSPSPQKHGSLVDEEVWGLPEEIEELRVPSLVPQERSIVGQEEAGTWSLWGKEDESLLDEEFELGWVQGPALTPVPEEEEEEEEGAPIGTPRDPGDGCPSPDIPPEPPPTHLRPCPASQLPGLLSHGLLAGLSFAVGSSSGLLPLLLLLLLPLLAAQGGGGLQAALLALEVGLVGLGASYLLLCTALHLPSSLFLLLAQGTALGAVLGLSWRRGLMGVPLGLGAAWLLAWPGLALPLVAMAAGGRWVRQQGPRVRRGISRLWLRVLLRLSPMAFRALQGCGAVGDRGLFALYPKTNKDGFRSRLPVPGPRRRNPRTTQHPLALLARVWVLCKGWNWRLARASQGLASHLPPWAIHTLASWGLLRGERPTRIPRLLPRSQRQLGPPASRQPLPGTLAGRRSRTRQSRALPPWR

[12] = biological target: T6, Serine/threonine-protein kinase TAO2 (Homo sapiens); conditions: at 10 µM
[13] = biological target: T2, Serine/threonine-protein kinase TAO3 (Homo sapiens); conditions: at 1 µM
[14] = biological target: T7, Inhibitor of nuclear factor kappa-B kinase subunit alpha (Homo sapiens) (UniProt O15111); conditions: at 1 µM
T7 sequence (whole entry): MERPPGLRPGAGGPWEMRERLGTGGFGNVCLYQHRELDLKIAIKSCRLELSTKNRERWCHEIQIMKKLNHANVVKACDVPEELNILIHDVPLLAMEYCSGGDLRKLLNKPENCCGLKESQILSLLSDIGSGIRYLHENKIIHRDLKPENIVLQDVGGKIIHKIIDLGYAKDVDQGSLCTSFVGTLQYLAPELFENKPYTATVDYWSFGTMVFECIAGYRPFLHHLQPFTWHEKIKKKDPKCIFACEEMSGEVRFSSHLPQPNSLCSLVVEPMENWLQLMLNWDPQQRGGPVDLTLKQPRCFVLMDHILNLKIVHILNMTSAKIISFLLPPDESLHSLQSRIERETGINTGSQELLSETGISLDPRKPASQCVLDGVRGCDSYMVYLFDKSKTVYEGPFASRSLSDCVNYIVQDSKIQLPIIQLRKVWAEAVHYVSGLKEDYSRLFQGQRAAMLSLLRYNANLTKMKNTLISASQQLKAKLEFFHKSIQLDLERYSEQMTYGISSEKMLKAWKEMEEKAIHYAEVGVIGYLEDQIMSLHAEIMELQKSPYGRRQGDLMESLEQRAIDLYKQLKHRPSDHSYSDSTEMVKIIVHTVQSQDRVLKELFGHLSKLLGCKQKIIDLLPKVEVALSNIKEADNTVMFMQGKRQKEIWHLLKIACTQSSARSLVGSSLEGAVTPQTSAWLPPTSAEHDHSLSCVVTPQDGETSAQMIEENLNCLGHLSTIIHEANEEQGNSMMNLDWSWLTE

[15] = biological target: T7, Inhibitor of nuclear factor kappa-B kinase subunit alpha (Homo sapiens); conditions: at 10 µM
[16] = biological target: Insulin receptor (Homo sapiens) (UniProt P06213); conditions: at 1 µM
Chain of Insulin receptor (Homo sapiens) (P06213 28-758 limits assumed): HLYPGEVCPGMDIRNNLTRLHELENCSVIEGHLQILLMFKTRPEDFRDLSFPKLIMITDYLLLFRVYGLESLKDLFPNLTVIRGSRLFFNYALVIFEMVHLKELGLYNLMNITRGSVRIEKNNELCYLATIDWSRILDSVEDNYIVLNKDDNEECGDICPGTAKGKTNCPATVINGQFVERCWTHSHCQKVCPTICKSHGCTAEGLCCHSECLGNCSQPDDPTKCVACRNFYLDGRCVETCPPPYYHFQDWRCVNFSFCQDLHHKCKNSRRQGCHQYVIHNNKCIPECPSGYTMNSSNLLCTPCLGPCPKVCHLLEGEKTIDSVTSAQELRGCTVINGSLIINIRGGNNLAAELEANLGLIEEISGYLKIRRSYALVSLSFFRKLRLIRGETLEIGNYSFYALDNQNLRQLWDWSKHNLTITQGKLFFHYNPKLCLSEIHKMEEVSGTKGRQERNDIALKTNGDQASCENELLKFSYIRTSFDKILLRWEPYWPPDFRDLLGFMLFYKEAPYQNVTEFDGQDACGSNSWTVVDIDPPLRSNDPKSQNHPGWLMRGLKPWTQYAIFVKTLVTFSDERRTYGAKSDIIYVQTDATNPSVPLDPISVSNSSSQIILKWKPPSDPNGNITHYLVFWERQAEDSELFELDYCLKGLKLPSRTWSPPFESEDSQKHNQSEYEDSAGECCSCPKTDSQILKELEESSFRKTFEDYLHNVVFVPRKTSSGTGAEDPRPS
Chain of Insulin receptor (Homo sapiens) (P06213 763-1382 limits assumed): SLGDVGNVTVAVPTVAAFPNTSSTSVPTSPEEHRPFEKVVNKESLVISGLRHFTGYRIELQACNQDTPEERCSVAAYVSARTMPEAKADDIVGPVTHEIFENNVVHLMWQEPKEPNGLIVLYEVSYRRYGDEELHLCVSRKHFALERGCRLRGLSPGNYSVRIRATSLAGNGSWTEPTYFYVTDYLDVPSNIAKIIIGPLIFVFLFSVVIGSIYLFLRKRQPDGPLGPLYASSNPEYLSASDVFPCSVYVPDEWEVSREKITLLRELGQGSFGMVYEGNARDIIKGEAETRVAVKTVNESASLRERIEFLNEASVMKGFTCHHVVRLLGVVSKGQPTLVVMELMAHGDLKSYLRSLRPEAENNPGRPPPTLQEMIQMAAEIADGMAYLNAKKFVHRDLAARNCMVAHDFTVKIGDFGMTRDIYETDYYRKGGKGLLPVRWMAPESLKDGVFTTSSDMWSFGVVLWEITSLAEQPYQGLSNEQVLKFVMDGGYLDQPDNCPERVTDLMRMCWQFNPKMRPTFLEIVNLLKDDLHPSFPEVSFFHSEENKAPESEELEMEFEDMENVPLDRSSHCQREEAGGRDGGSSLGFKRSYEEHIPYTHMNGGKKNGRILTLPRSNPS

Compound: Oc1cccc(-c2nc(N3CCOCC3)c3oc4ncccc4c3n2)c1
- residual activity [1]: 94%
- residual activity [2]: 94%
- residual activity [3]: 93%
- residual activity [4]: 82%
- residual activity [5]: 67%
- residual activity [6]: 82%
- residual activity [7]: 91%

Compound: CCOc1nc(NC(=O)Cc2cc(OC)ccc2OC)cc(N)c1C#N
- residual activity [4]: 79%
- residual activity [5]: 68%

Compound: Cn1sc(=O)n(Cc2ccccc2)c1=O
- residual activity [8]: 85%
- residual activity [9]: 79%
- residual activity [10]: 87%
- residual activity [2]: 85%
- residual activity [11]: 95%
- residual activity [12]: 91%
- residual activity [13]: 91%
- residual activity [3]: 91%
- residual activity [4]: 61%
- residual activity [5]: 55%
- residual activity [6]: 77%
- residual activity [7]: 72%
- residual activity [14]: 91%
- residual activity [15]: 93%
- residual activity [16]: 93%
